Records with an inconclusive call do not appear. Calls of active or inactive are those of the source. Calls come from the whole dose curve; as a rule, active = well fitted cell-killing curve with a large enough effect; inconclusive = small, poorly fitted or top-dose-only effect, or effect the other way; inactive = no such curve, though single readings can be large or run the other way.

This is an account of results in PubChem BioAssay AID1345085 (National Center for Advancing Translational Sciences (NCATS), 2018).
Potency is the fitted concentration of half-maximal effect.

This experiment relates to CAOV3. The experiment in a line: Confirmatory qHTS for gynecologic anti-cancer compounds from libraries of approved drugs and bioactive compounds. Note: nearly all actives have a fitted effect of over 55% in size. To be noted: gynecologic cancer cell panel viability, ATPlite luminescence, 48 h; series mostly up to 57.6 µM. An outline of the steps:
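IC50 values derive from an ATPlite ATP-content luminescence assay following 48 h treatment at 37 C. Each compound ran as an 11-concentration, threefold series (57.5 uM to 0.977 nM); HEK 293T served as control line for selectivity index.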
Consider `Cc1c(C)n(Cc2ccc(-c3ccccc3C(=O)O)cc2)c2ccc(C(=O)N[C@@H](C)c3ccc([N+](=O)[O-])cc3)cc12`, for which the Potency entry is “inactive”. As for `CCC1C(=O)N(C)c2cnc(Nc3ccc(C(=O)NC4CCN(C)CC4)cc3OC)nc2N1C1CCCC1` (centres undefined), the figure is 4.85 µM (active); as for `COc1cc(Nc2c(C#N)cnc3cc(OCCCN4CCN(C)CC4)c(OC)cc23)c(Cl)cc1Cl`, 27.3 µM (active). In the case of `Cc1nc(N)sc1-c1ccnc(Nc2ccc(N3CCOCC3)cc2)n1` it was 3.43 µM (active). With `CN(C)CC/C=C1\c2ccccc2COc2ccccc21`, the Potency result was “inactive”. In the case of `CNC(=O)c1ccccc1Sc1ccc2c(/C=C/c3ccccn3)n[nH]c2c1` it was 6.85 µM (active); in that of `Cc1nc(Nc2ncc(C(=O)Nc3c(C)cccc3Cl)s2)cc(N2CCN(CCO)CC2)n1`, 24.3 µM (active); in that of `C1CCC(C(CC2CCCCN2)C2CCCCC2)CC1` (centres undefined), 24.3 µM (active).

On to `O=C(c1ccc(/C=C/c2n[nH]c3ccccc23)cc1)N1CCNCC1`, for which the Potency was 19.3 µM (active). With `COc1cc(C(=O)N2CCC(N3CCN(C)CC3)CC2)ccc1Nc1ncc2c(n1)N(C)c1ccccc1C(=O)N2C`, the Potency is 10.9 µM (active). Turning to `CC(=O)Nc1cccc(-n2c(=O)n(C3CC3)c(=O)c3c(Nc4ccc(I)cc4F)n(C)c(=O)c(C)c32)c1`, the Potency entry was “inactive”. Regarding `O=C(NOCC1CC1)c1ccc(F)c(F)c1Nc1ccc(I)cc1Cl`, the Potency entry is “inactive”. In the case of `C=CC(=O)Nc1cc2c(Nc3ccc(F)c(Cl)c3)ncnc2cc1OCCCN1CCOCC1`, the Potency was 27.3 µM (active). Regarding `C[C@@]1(C(=O)Nc2ccc(F)nc2)CCCN1c1nc(Nc2cc(C3CC3)[nH]n2)c2cccn2n1`, the Potency was 12.2 µM (active).
